Bioassay records from PubChem BioAssay.
Shiga inhibitor: blocks Shiga toxin action in Vero cells; Vero cells, Shiga toxin protein synthesis inhibition reporter; inhibition, % at 38.7 µM; 9.2% of 290,000 active; AID 2315; in the data active means inhibition mostly above about 28%, no sharp cut-off; inactive means mostly below about 43%
Cycloheximide cs: affects cycloheximide protein synthesis inhibition readout, counter-screen; cell reporter, cycloheximide protein synthesis inhibition counterscreen; max response, %; 12% of 300,000 active; in the data active means max response mostly above about 13%, no sharp cut-off; inactive means mostly below about 14%; further: read at 38.3 µM for the half of the compounds with a filed dose
SARS PLpro yeast: blocks SARS-CoV papain-like protease in a yeast assay; S. cerevisiae expressing SARS-CoV PLpro, growth rescue; Potency, µM (titrated, usually from 32.9 µM), actives largely listed as activators; 0.19% of 330,000 active; AID 485353; further: nearly all actives have a fitted effect of over 55% in size
Pf growth 96h: inhibits malaria parasite growth, 96 h; 6.9% of 320,000 active; P. falciparum luciferase reporter growth, 96 h; AID 504834; Potency, µM (doses to about 28.7 µM), hits mostly inhibitors; active means well fitted inhibition curve with a large enough effect; inconclusive means small, poorly fitted or top-dose-only effect, or another doubt; inactive means no such curve, though single readings can be large or run the other way
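Two-generation exposure (96 h) targets delayed-death phenotype. Reporter parasites carrying integrated firefly luciferase, in red cells at 2% hematocrit and 0.05% parasitemia final, kept at 37 C, 5% CO2; luminescence loss indicates inhibition.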
Pf growth 48h: inhibits P. falciparum growth in the first generation, 48 h; P. falciparum luciferase growth in erythrocytes, 48 h; Potency, µM (series often up to 28.7 µM), hits mostly inhibitors; 5.9% of 310,000 active; active means well fitted inhibition curve with a large enough effect; inconclusive means small, poorly fitted or top-dose-only effect, or another doubt; inactive means no such curve, though single readings can be large or run the other way
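Luminescence readout; reporter = integrated firefly luciferase in P. falciparum. RBC culture at 2% hematocrit, 0.1% parasitemia final, 37 C/5% CO2; decreased signal taken as growth inhibition.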
NS1 inh: inhibitors of influenza NS1 protein function | Potency, µM (series often up to 46.1 µM) | 0.4% of 270,000 active; further: actives are rising curves; nearly all actives have a fitted effect of over 50% in size
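Growth recovery, yeast-based: influenza A NS1 expressed in S. cerevisiae causes slow growth, and suppressors are detected by OD600. The parent strain without NS1 is used as positive control.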
Of the large screens only hits and unclear results are named; the others gave an inactive call. Compounds with a hit are over-represented: about 21% of the library has one in this group of screens. Unless noted, the call rests on the fitted dose curve.

CN(c1ccccc1C(=O)NCc1ccccn1)S(C)(=O)=O	Pf growth 48h 15µM (no result: Pf growth 96h)
CCC1CCCCN1Cc1ccc(N)cc1 (stereo unspecified)	none
COC(=O)C1=C(c2c(C)noc2C)C[C@@H]2CC[C@H]1N2C(=O)N1CCc2cc(OC)c(OC)cc2C1	Pf growth 96h inconclusive, Pf growth 48h 15µM (no result: Shiga inhibitor, Cycloheximide cs, NS1 inh)
CC(=O)c1ccc(NC(=O)c2onc(C)c2Cl)cc1	Shiga inhibitor 95.6, Cycloheximide cs 39.3
COc1cccc(NC(=O)CN2CC(c3ccccc3)CC2=O)c1 (stereo unspecified)	SARS PLpro yeast inconclusive (no result: Pf growth 48h)
COc1ccc(-c2cc(-c3ccccc3O)[nH]n2)cc1	Shiga inhibitor 71.5, Cycloheximide cs 54.5
COCCn1c(-c2ccco2)csc1=Nc1cccnc1	Pf growth 48h inconclusive (no result: Pf growth 96h)
CCC(C(=O)Nc1ccc2[nH]ncc2c1)c1ccccc1 (stereo unspecified)	Pf growth 48h inconclusive
CN(CCOc1ccc(-c2ccn(S(=O)(=O)c3cccc4ccccc34)n2)cc1)c1ccccn1	SARS PLpro yeast inconclusive, Pf growth 96h 9.3µM, Pf growth 48h 10µM
CCC1CCC/C1=N\NC(=O)c1ccoc1C (stereo unspecified)	Shiga inhibitor 86, Cycloheximide cs 38
Cc1cc(C(=O)Nc2cc(C(C)(C)C)on2)c(C)o1	Cycloheximide cs 39
O=C(Nc1ccc(COc2ccccc2)cc1)Nc1cccc(C(=O)O)c1	Cycloheximide cs 17 (no result: Pf growth 48h)
CN(C)c1ccc(-c2noc(-c3ccccc3O)n2)cc1	Shiga inhibitor 126, Cycloheximide cs 47
COC(=O)COC(=O)CC(CC(N)=O)c1ccccc1 (stereo unspecified)	Pf growth 96h 9.28µM
O=CN/C=C/c1cc(O)ccc1O	none
Cc1cc(NC(NC(=O)c2ccco2)(C(F)(F)F)C(F)(F)F)no1	Pf growth 96h inconclusive
Cc1sc(NC(=O)c2ccco2)c(C(c2ccccc2)N2CCC(C)CC2)c1C (stereo unspecified)	Pf growth 96h inconclusive, Pf growth 48h 5.22µM (no result: NS1 inh)
O=C(NCC1CCCO1)c1ccccc1-c1nc(-c2ccccc2F)no1 (stereo unspecified)	SARS PLpro yeast inconclusive
COc1ccccc1C(=O)NCC(=O)Nc1ccccc1	none (no result: Pf growth 96h)
Cc1c(C(=O)NCCCN2CCOCC2)sc2nc(-c3ccc(F)cc3)cn12	Pf growth 96h inconclusive, Pf growth 48h inconclusive
O=C(Nc1ccc(F)cc1)C(=O)c1c(O)[nH]c2ccc([N+](=O)[O-])cc12	Cycloheximide cs 19.3
CCOc1ccc(/C=N/NC(=O)c2ccccc2Cl)cc1CN1CC2CC(C1)c1cccc(=O)n1C2 (stereo unspecified)	Pf growth 48h 8.28µM (no result: Shiga inhibitor, Cycloheximide cs, NS1 inh)
COc1cccc(CSc2nnc(-c3ccc(F)cc3)o2)c1	Cycloheximide cs 17.9, Pf growth 96h inconclusive
O=C(Nc1nccs1)c1ccc(Cl)cc1[N+](=O)[O-]	none
CC(=O)Nc1cccc(C(=O)/C=C/c2ccc(N(C)C)cc2)c1	Shiga inhibitor 76.0, Cycloheximide cs 41.9
Cc1cnc(NC(=O)c2ccncc2)s1	Shiga inhibitor 36.1, Cycloheximide cs 17.5 (no result: NS1 inh)
Cc1c(C(=O)NCc2cccnc2)sc2nc(-c3ccc(F)cc3)cn12	Shiga inhibitor 45, Cycloheximide cs 30, Pf growth 96h inconclusive
Cc1nn(-c2ccc(C(=O)O)cc2)c(N)c1-c1ccccc1	Shiga inhibitor 22.7, Cycloheximide cs 28.1
CCCCC(=O)N1CCCC(c2nc3c(nnn3Cc3cc(C)ccc3C)c(=O)[nH]2)C1 (stereo unspecified)	Pf growth 96h inconclusive, Pf growth 48h 8.28µM
CCOC(=O)C1CCN(C(c2cccnc2)c2c(NC(=O)c3ccco3)sc(C)c2C)CC1 (stereo unspecified)	Cycloheximide cs 21.0, Pf growth 48h 0.294µM
S=C(N/N=C/c1ccc2c(c1)OCO2)NC1CC2CCC1C2 (stereo unspecified)	Shiga inhibitor 62.7, Cycloheximide cs 34.7, Pf growth 96h 2.62µM, Pf growth 48h 2.08µM
Cc1ccccc1C(=O)NC(CC(C)C)C(=O)OCC(=O)c1c(N)n(C)c(=O)n(C)c1=O (stereo unspecified)	Pf growth 96h inconclusive, Pf growth 48h 1µM (no result: NS1 inh)
COC(=O)c1cccc(NC(=O)c2cccnc2)c1	none
Cc1ccc(Cl)cc1N1CCN(C(=O)C2CCN(S(=O)(=O)c3cnc[nH]3)CC2)CC1	Pf growth 96h 2.6µM
CCOC(=O)C1=C(C)NC2=C(C(=O)C(C(=O)OCC)C(c3ccccc3OC)C2)C1c1ccccn1 (stereo unspecified)	Pf growth 96h 3.7µM, Pf growth 48h 4.1µM
Cc1oncc1C(=S)Nc1ccccc1	none
Oc1ccc(CNc2cccc(C(F)(F)F)c2)c2cccnc12	SARS PLpro yeast inconclusive, Pf growth 96h inconclusive, Pf growth 48h 10µM (no result: Shiga inhibitor, Cycloheximide cs, NS1 inh)
Fc1cccc(Cl)c1/C=N/Nc1ccccn1	none (no result: NS1 inh)
CCn1c(CSc2nc3ccccc3s2)nc2ccccc21	Pf growth 96h inconclusive, Pf growth 48h inconclusive
COc1ccc(CN2CCC(Oc3ccc(C(=O)NCc4ccccn4)cc3)CC2)c(F)c1	Pf growth 96h inconclusive
CC(=O)Nc1ccc(NC(=O)C(C)OC(=O)/C=C/c2cccs2)cc1 (stereo unspecified)	none (no result: NS1 inh)
Cc1csc(=Nc2cccnc2)n1CC1CCCCC1	Pf growth 96h inconclusive, Pf growth 48h inconclusive
Cc1ccc(C)c(OCc2nc(-c3cccnc3)no2)c1	SARS PLpro yeast inconclusive
O=C(NN1CCOCC1)c1ccc(S(=O)(=O)N2CCCCC2)cc1	none (no result: NS1 inh)
N=c1c2cn[nH]c2nc(SCC(=O)c2ccc(Br)cc2)n1-c1ccc(Br)cc1	Pf growth 96h 7.4µM
CC(=O)NC1(c2ccccc2)CCN(Cc2nnnn2C(C)(C)C)CC1	Pf growth 96h 11.7µM
Cc1ccc(NC(=O)NCc2ccccn2)cc1Cl	Shiga inhibitor 39, Cycloheximide cs 25
Cc1cccnc1NCc1ccc(O)c2ncccc12	SARS PLpro yeast inconclusive, Pf growth 48h inconclusive
O=C(CNC(=O)c1ccco1)NCC(=O)OCC(=O)c1ccc(Cl)c([N+](=O)[O-])c1	none
